An excerpt weighted towards active compounds, which were near 18% of everything screened.
TDP1 inh: inhibitors of human tyrosyl-DNA phosphodiesterase TDP1. Q9NUW8. recombinant TDP1, AlphaScreen DNA substrate cleavage. Potency, µM (highest dose often 130 µM), inactives show top-dose activity change, negative = inhibition, actives largely listed as inhibitors. 350,000 tested, 0.28% active. AID 485290; further: nearly all actives have a fitted effect of over 40% in size
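Tdp1 1 nM final; 15 min RT w/ cpd; substrate 15 nM, 5 min; beads 10 ug/ml, 10 min; AlphaScreen read. Neg ctrl: no enzyme.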
PLK1 PBD inh: inhibitors of human PLK1 polo-box domain binding; P53350; Plk1 PBD binding of FITC phosphopeptide, fluorescence polarization; Potency, µM, inactives show max response, negative = inhibition, actives largely listed as inhibitors; 360,000 tested, 2.8% active; AID 720504; further: series mostly up to about 57 µM; nearly all actives have a fitted effect of over 65% in size
Target sequence (P53350 whole entry, looked up, the tested form may be a part): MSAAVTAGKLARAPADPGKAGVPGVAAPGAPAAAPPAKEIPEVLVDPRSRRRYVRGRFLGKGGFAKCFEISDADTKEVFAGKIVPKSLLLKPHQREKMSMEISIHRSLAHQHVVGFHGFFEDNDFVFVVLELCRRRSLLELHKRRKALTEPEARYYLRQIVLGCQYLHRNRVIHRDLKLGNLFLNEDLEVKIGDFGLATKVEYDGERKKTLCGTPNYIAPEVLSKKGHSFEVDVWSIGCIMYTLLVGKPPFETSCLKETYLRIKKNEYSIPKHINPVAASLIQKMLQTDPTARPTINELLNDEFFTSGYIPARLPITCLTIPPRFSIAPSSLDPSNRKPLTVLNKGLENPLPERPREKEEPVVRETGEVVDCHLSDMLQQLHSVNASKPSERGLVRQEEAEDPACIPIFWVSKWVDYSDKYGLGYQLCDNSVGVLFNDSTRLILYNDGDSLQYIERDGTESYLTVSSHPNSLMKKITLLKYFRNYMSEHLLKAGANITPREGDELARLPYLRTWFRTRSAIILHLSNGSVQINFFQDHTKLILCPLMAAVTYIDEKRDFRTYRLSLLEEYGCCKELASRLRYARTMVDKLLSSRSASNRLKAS
GCN5L2 inh: blocks human GCN5L2 histone acetyltransferase; GCN5L2 HAT assay, ThioGlo1 CoA-SH fluorescence; Q92830; 390,000 tested, 0.21% active; Potency, µM (highest dose often 58.9 µM), for inactives: top-dose activity change, negative = inhibition, actives largely listed as inhibitors
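Fluorescence readout, Ex340nm/Em540nm: ThioGlo1 (50uM final) reacts with free CoA thiol released as 20nM GCN5L2 acetylates H3(1-25) peptide (75uM) using acetyl-CoA (70uM). Compound and enzyme sat 15 min beforehand; 20 min room-temperature reaction.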
DT40 TDP1 CPT: DT40-hTDP1 cell growth loss with CPT; Potency, µM (top dose mostly 46.2 µM), for inactives: at the top dose activity change, negative = growth inhibition, actives largely listed as inhibitors; chicken DT40 Tdp1-/-;hTDP1 cells + 20 nM CPT, ATP luminescence, 48 h; AID 686979; 420,000 tested, 12% active; further: nearly all actives have a fitted effect of over 55% in size
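Cell growth measured by CellTiter-Glo luminescence after a minimum 48 h, 37 C compound exposure with 20 nM CPT in Tdp1-knockout DT40 cells stably expressing hTDP1, seeded 400/well; qHTS titration format.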
TDP1 cell noCPT: qHTS for Inhibitors of human tyrosyl-DNA phosphodiesterase 1 (TDP1): qHTS in cells in absence of CPT | DT40 Tdp1-/- hTDP1 cells, no CPT, ATP luminescence, 48 h | Potency, µM (top dose mostly 46.2 µM), for the others: at the top dose activity change, negative = growth inhibition, usual class: inhibitors | 420,000 tested, 15% active; further: nearly all actives have a fitted effect of over 55% in size
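Camptothecin absent (DMSO only). Human TDP1-complemented DT40 knockout cells, 400 cells/well, 37 °C for minimum 48 hr; ATP measured via CellTiter-Glo, 30 min dark incubation, luminescence.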
VDR inh: inhibitors of human vitamin D receptor; VDR-SRC2-3 peptide fluorescence polarization, 2 h; P11473; Potency, µM, for inactives: max response, negative = inhibition, usual class: inhibitors; 400,000 tested, 0.93% active
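Two reagent solutions held at 4 deg C in the dark were dispensed, compounds pinned at 23 nl, and the mixture incubated 2 h at room temperature. Read-out: fluorescence polarization of VDR–SRC2-3 peptide binding.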
The depositor's hits bear a star; ? = inconclusive; . = no result given; [ ] = dose if it differs, or a comment. The call rests on the fitted dose curve; in most records, active means well fitted curve in the direction sought with a large enough effect; inconclusive means small, poorly fitted or top-dose-only effect, or another doubt; inactive means no such curve, though single readings can be large; an effect the other way counts as inactive or inconclusive. On the % scale 0 is the no-effect control and ±100 the full control effect; potency means the concentration at half of the fitted maximal effect.

SMILES	TDP1 inh	PLK1 PBD inh	GCN5L2 inh	DT40 TDP1 CPT	TDP1 cell noCPT	VDR inh
CCOc1ccc(CN2CCc3nc(Nc4ccc5c(c4)OCCO5)ncc3C2)cc1	14%	.	-2%	?	?	4%
Cc1ccc(NC(=O)c2ccco2)c(NC(=O)COc2ccccc2)c1	.	5%	-6%	-21%	-15%	-13%
O=C(Nc1ccc2nc(SCC(=O)N3CCOCC3)sc2c1)c1ccc(F)cc1	-5%	.	-9%	16µM*	12µM*	-12%
COc1ccc(S(=O)(=O)Nc2cccc(N(C)S(C)(=O)=O)c2)cc1Br	5%	-14%	2%	?	21µM*	13%
CCc1cccc(C)c1NC(=O)CCn1c(=O)c2cccn2c2ccccc21	0%	.	-15%	?	23µM*	6%
Cc1csc(=O)n1CC(=O)OCC(=O)NC(C)c1ccc(F)cc1 (stereo not drawn)	1%	-7%	-1%	-17%	1%	10%
Cc1cc[n+](Cc2ccccc2)c(N)c1	.	0%	-4%	-1%	-16%	-8%
COc1ccc(-c2cc(C(=O)Nc3cc(C)nn3-c3ccccc3)no2)cc1OC	-3%	38µM*	-6%	-4%	21%	-18%
COc1ccc(OC)c(NC(=O)Cc2coc3cc(C)cc(C)c23)c1	7%	-5%	-2%[0.501 µM]	?	?	-11%
COCCNc1ncnc2ccc(-c3ccc(C(=O)N(C)C)cc3)cc12	.	.	-16%	-12%	-2%	10%
COc1cccc(OC)c1C(=O)OCC(=O)N(c1ccccc1)C1CCCCC1	0%	-13%	-15%	15µM*	8.2µM*	14%
Cc1ccccc1-c1cc2nc(NCc3ccccc3F)n(C)c(=O)c2s1	.	-14%	.	7.3µM*	6.5µM*	.
COc1cccc2c1C(=O)CC(c1ccccc1)O2 (stereo not drawn)	7%[56.1 µM]	.	-8%	?	?	-10%
CCOC(=O)C(CC)n1nnc2sc(-c3ccccc3)cc2c1=O (stereo not drawn)	-9%	.	-15%	26µM*	15µM*	4%
CCc1noc(C)c1C(=O)Nc1nc(-c2cccs2)cs1	-9%[0.505 µM]	-6%	-1%	-27%	?	-26%
c1ccc(-c2nnc(-c3ccccn3)nn2)nc1	.	?	.	15µM*	?	-12%
COc1ccc(C2CC(=O)Oc3cc(C)cc(C)c32)cc1 (stereo not drawn)	-1%[56.1 µM]	-9%	-6%	?	?	0%
COc1ccc([N+](=O)[O-])cc1NC(=O)c1ccc(CN(c2ccccc2)S(C)(=O)=O)cc1	-3%	4%	-2%	-29%	?	-12%
CC(=O)c1c(C)oc2ccc(N(C(C)=O)S(=O)(=O)c3cccc([N+](=O)[O-])c3)cc12	1%	-12%	-7%	21µM*	?	-12%
COc1cccc(CNC(=O)Cc2csc3ccccc23)c1OC	3%	.	-4%	?	?	23%
COc1cccc(-c2cc(N(C)Cc3ccco3)ncn2)c1	.	.	-10%	-25%	-19%	45µM*
O=C(CSc1ncnc2nc[nH]c12)N1CCN(c2ccc(Cl)cc2)CC1	6%	0%	2%	23µM*	13µM*	-12%
CN(Cc1ccc(Cl)cc1Cl)C(=O)c1cccc(S(=O)(=O)N2CCN(c3ccccc3)CC2)c1	.	-8%	-4%	26µM*	16µM*	-9%
COc1ccc(CN2CCc3nc(SCC(=O)Nc4cc(C)cc(C)c4)[nH]c(=O)c3C2)cc1	-3%	.	-3%	-24%	-19%	6%

Screening data (PubChem BioAssay)
